Only some compounds are listed: those with a hit (about 0.93% of all), similar ones and a draw of the others.
MEP2 TOR yeast: yeast TOR pathway MEP2-GFP modulation; S. cerevisiae MEP2-GFP strain, flow cytometry GFP, 3 h; 100% = DMSO control level; GFP response vs DMSO, % at 10 µM; hit rate 0.51% among 330,000; AID 2016;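 active = GFP response versus DMSO above a set limit, roughly screen mean plus 3 SD, cut at about 180% in these data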;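 note: median GFP fluorescence of the barcode-gated MEP2-GFP cells per well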
AGP1 TOR yeast: alters AGP1-GFP fluorescence in TOR pathway yeast screen | S. cerevisiae AGP1-GFP multiplex flow cytometry, 3 h; GFP as percent of DMSO wells | hit rate 0.02% among 320,000 | GFP response vs DMSO, % at 10 µM;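 active = GFP response relative to DMSO above a set limit, near screen average plus 3 SD, cut at about 150% in these data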;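 note: median GFP channel fluorescence of the gated AGP1 strain per well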
RPL19A TOR yeast: yeast TOR pathway RPL19A-GFP modulation; S. cerevisiae RPL19A-GFP strain, flow cytometry, 3 h; stronger effect = lower value; percent response vs DMSO, % at 10 µM; hit rate 0.3% among 330,000; AID 2025;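 active = percent response vs DMSO below 50%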;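 note: median channel GFP fluorescence of the barcoded RPL19A-GFP strain; lower means less RPL19A-GFP as with rapamycin TOR inhibition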
CIT2 TOR yeast: yeast TOR pathway CIT2-GFP modulation; S. cerevisiae CIT2-GFP strain, flow cytometry, 3 h; 100 means same as DMSO wells; GFP response vs DMSO, % at 10 µM; hit rate 0.065% among 320,000;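 active = GFP response relative to DMSO above a set limit, near the screen mean plus 3 SD, cut at about 150% in these data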;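 note: ratio of well median GFP fluorescence to mean of DMSO wells on the plate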
LAP4 TOR yeast: alters LAP4-GFP fluorescence in TOR pathway yeast screen; hit rate 0.34% among 320,000; GFP response vs DMSO, % at 10 µM; S. cerevisiae LAP4-GFP multiplex, flow cytometry GFP, 3 h; median GFP as percent of DMSO wells; AID 2023;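 active = GFP response vs DMSO above a set limit, about the screen mean plus 3 SD, cut at about 150% in these data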
LAP4 cherry2: yeast LAP4-GFP modulation, second cherry pick | S. cerevisiae LAP4-GFP strain, flow cytometry GFP, 3 h | shares compounds with LAP4 TOR yeast | GFP response vs DMSO, % at 10 µM | AID 2621 | hit rate 20% among 590;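 active = GFP signal as percent of the solvent control above about 150%, meaning raised reporter expression, limit read from the data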
MEP2 cherry2: yeast MEP2-GFP modulation, second cherry pick. shares compounds with LAP4 TOR yeast. S. cerevisiae MEP2-GFP strain, flow cytometry GFP, 3 h. GFP response vs DMSO, % at 10 µM. hit rate 10% among 590. AID 2622;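 active = GFP signal above 150% of the solvent control wells, that is a rise of more than half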;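 note: median channel GFP fluorescence of all gated yeast cells per well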
RPL19A GFP CP2: second confirmation of modulators of TOR reporter RPL19A-GFP in yeast; shares compounds with LAP4 TOR yeast; S. cerevisiae RPL19A-GFP strain, flow cytometry GFP, 3 h; stronger effect = lower value; 100% means same as DMSO wells; GFP response vs DMSO, % at 10 µM; hit rate 3% among 590; AID 2623;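 active = under 65% GFP response relative to DMSO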;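 note: median GFP channel fluorescence per well over the all cells gate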
CIT2-GFP pick2: yeast CIT2-GFP TOR reporter modulation, second cherry pick | hit rate 8% among 590 | GFP response vs DMSO, % at 10 µM | shares compounds with LAP4 TOR yeast | S. cerevisiae CIT2-GFP strain, flow cytometry GFP, 3 h; DMSO control wells read 100%;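 active = GFP response vs DMSO above about 150%, limit read from the data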;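 note: median green fluorescence per well over all gated yeast cells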
AGP1-GFP pick2: reconfirmed modulator of AGP1-GFP TOR reporter in yeast | shares compounds with LAP4 TOR yeast | S. cerevisiae AGP1-GFP strain, flow cytometry GFP, 3 h | percent response vs DMSO, % at 10 µM | 590 tested, under 10 active | AID 2643;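 active = over 150 percent of DMSO response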;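 note: median GFP channel fluorescence over all cells without mother daughter split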
s288c autofluor: counter-screen for compound autofluorescence in yeast s288c cells. shares compounds with LAP4 TOR yeast. S. cerevisiae s288c, 520 nm autofluorescence, flow cytometry, 3 h; stronger effect = higher value; zero means same as solvent-only cells. fluorescence change (kMESF span) at 33 µM. 610 tested, under 10 active. AID 2757;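 active = fluorescence span over the dose series, or activity score, above about 33, limit read from the data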
s288c autofl DR: yeast s288c autofluorescence artifact in dose response; shares compounds with LAP4 TOR yeast; S. cerevisiae s288c parental, compound autofluorescence, flow cytometry, 3 h; fluorescence change (span) at 33 µM; 110 tested, under 10 active;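 active = fluorescence change span, or the activity score built from it, above 25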
TORC1 bypass: wildtype yeast growth loss with TORC1 bypass cells unaffected; shares compounds with LAP4 TOR yeast; S. cerevisiae BY4741 spot growth rating, 48-72 h; stronger effect = lower value; growth rating (0-3) at 30 µM; 120 tested, under 10 active; AID 504456;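 active = growth rating at most 1 for wild type yeast while the TORC1 bypass strain still grows fully, rated 3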
Numbers stand for hits; i = inactive; nt = no result given.

SMILES	MEP2 TOR yeast	AGP1 TOR yeast	RPL19A TOR yeast	CIT2 TOR yeast	LAP4 TOR yeast	s288c autofluor	others
CCOC(=O)C1CCN(c2cc(=O)n(C3CCCCC3)c(=O)[nH]2)CC1	i	i	i	i	i	nt
CCOC(=O)C(=O)Nc1cc([N+](=O)[O-])ccc1C	i	i	i	i	i	nt
CSCCC1COC(c2cccs2)=N1 (stereo not given)	i	i	i	i	i	nt
COc1cc(S(=O)(=O)Nc2cccc3cn[nH]c23)c(OC)cc1C	i	i	i	167	i	nt	LAP4 cherry2=i;MEP2 cherry2=i;RPL19A GFP CP2=i;CIT2-GFP pick2=i;AGP1-GFP pick2=i
COc1ccc(-c2cc3cc(C(=O)O)ccn3c2C(=O)c2ccccc2)cc1	i	i	i	i	150	i
CC(C)(C)NC(=O)[C@@H]1C[C@@H]2CCCC[C@@H]2CN1C[C@@H](O)[C@H](Cc1ccccc1)NC(=O)[C@H](CC(N)=O)NC(=O)c1ccc2ccccc2n1	i	i	i	i	i	nt	LAP4 cherry2=i;MEP2 cherry2=i;RPL19A GFP CP2=i;CIT2-GFP pick2=i;AGP1-GFP pick2=i
O=C(O)c1ccn2c(C(=O)c3ccccc3)c(-c3ccccc3)cc2c1	i	i	i	i	156	i
COc1ccc(C(=O)c2ccccc2)cc1	i	i	i	i	i	nt
O=C(C1CC(=O)N(C2CCCCC2)C1)N1CCc2ccccc21 (stereo not given)	i	i	i	i	i	nt
CCc1cc(C(=O)N2CCCC(C(=O)c3ccc(Oc4ccccc4)cc3)C2)n(C)n1 (stereo not given)	i	i	i	i	i	nt
CCSc1nnc(SCC(=O)Nc2cc(C)on2)s1	i	i	i	i	i	nt
CNc1nc(N)c([N+](=O)[O-])c(Nc2ccccc2OC)n1	i	i	i	i	i	nt	s288c autofl DR=i;TORC1 bypass=i
Cc1ccc2nc3nc(NCC4CCCO4)c(C(=O)NC4CCCCC4)cc3c(=O)n2c1 (stereo not given)	i	i	i	i	i	nt
CC(C)CCN1C(=O)c2ccc(C(=O)NCc3ccccn3)cc2C1=O	i	i	i	i	164	nt	LAP4 cherry2=i;MEP2 cherry2=i;RPL19A GFP CP2=i;CIT2-GFP pick2=i;AGP1-GFP pick2=i
O=C1C2C3C=CC(CO)(O3)C2C(=O)N1c1ccc(-c2ccccc2)cc1 (stereo not given)	i	i	i	i	263	i
CN(C(=O)COC(=O)Cn1c(C(F)(F)F)nc2ccccc21)c1c(N)n(Cc2ccccc2)c(=O)[nH]c1=O	i	i	i	i	i	nt
CC(C(=O)Nc1ccc(F)cc1Cl)N(C)CCOc1ccccc1 (stereo not given)	i	i	i	i	i	nt
COCCNc1nc2c(-c3cccc(C(F)(F)F)c3)nnn2c2ccccc12	i	i	i	i	i	nt

High-throughput results: PubChem BioAssay, NMMLSC
